Source: PubChem BioAssay
The source made the active and inactive calls.

Columns and labels:
[1] = test system: Human papillomavirus type 1a protein E7 (residues 44-93); test: HPV1a E7 fragment binders on microarrays, primary screen, biochemical, small-molecule microarray, residues 44-93, 635 nm fluorescence (AID 1108); conditions: small-molecule microarray binding, fluorescence 635 nm; higher = more signal;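 further: E7 fragment applied at 1 µg/mL in TBST for 1 h at 4 C; score combines spot fluorescence with its signal to noise ratio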
[2] = modulators of HCV replicon luciferase signal, primary screen, HCV replication inhibitor project, Huh7 cells, luciferase reporter (AID 1109); conditions: 48 h, higher = more signal;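 further: huh7 hepatoma cells harbouring a luciferase neomycin HCV replicon reporter; luciferase luminescence as measure of HCV replicon replication; test concentration not given here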
[3] = biological target: Left-right determination factor 2 (Homo sapiens) (UniProt O00292); test: LEFTY2 binders on small-molecule microarrays, primary screen, biochemical, small-molecule microarray, 635 nm fluorescence scan (AID 1110); conditions: LEFTY2 binding, higher = more signal
[4] = biological target: Calmodulin-1 (Homo sapiens) (UniProt P0DP23); test: CALM1 binders on microarrays, EGTA buffer, profiling panel, biochemical, small-molecule microarray, Cy5-labelled CALM1 (AID 1111); conditions: Cy5-CALM1 binding fluorescence, higher = more signal;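 further: labelled calmodulin applied in Tris saline Tween buffer holding calcium plus EGTA and DTT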
[5] = biological target: Calmodulin-1 (Homo sapiens) (UniProt P0DP23); test: calcium-bound CALM1 binders on microarrays, profiling panel, artefact control for SMM control-protein annotation, biochemical, small-molecule microarray, Cy5-labelled CALM1, plus calcium (AID 1112); conditions: Cy5-CALM1 binding fluorescence, higher = more signal;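 further: score merges spot fluorescence with signal to noise from triplicate slides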
[6] = small-molecule microarray binders of probe aWnt5a, primary screen, biochemical, biotinylated probe, 635/667 nm fluorescence (AID 1113); conditions: higher = more signal;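 further: score merges 667 nm fluorescence intensity with signal-to-noise per printed feature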
[7] = small-molecule microarray binders of probe aShh, primary screen, biochemical, biotinylated probe, 635/667 nm fluorescence (AID 1114); conditions: higher = more signal;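 further: probe is biotin-labelled aShh protein from a stem cell growth factor screen; measures binding of labelled protein to compounds printed on the slide; score merges feature fluorescence at 667 nm with signal-to-noise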
[8] = small-molecule microarray binders of probe aNog, primary screen, biochemical, biotinylated probe, 635/667 nm fluorescence (AID 1115); conditions: higher = more signal;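 further: probe is biotinylated aNog protein used at 0.15 µg/mL for 1 h at 4 C; z-score combines 667 nm fluorescence of each spot with its signal to noise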
[9] = biological target: Torsin-1A-interacting protein 1 (Homo sapiens) (UniProt Q5JTV8); test: LAP1 binders from COS7 cell lysate, primary screen, small-molecule microarray, 635/667 nm fluorescence (AID 1116); conditions: COS7-hLAP1 lysate binding, 635 nm fluorescence, higher = more signal
[10] = biological target: Alpha-bungarotoxin (Bungarus multicinctus) (UniProt P60615); test: alpha-bungarotoxin binders on microarray, profiling panel, artefact control for SMM control protein annotation, biochemical, small-molecule microarray, Alexa647 label, 635/667 nm fluorescence (AID 1117); conditions: alpha-BTX-A647 binding fluorescence, higher = more signal
Albumin (Bos taurus) = Albumin (Bos taurus) (UniProt P02769); test: bovine serum albumin binders on microarray, profiling panel, artefact control for SMM control protein annotation, biochemical, small-molecule microarray, Alexa647 label, 635/667 nm fluorescence (AID 1118); conditions: BSA-A647 binding, fluorescence 635 nm, higher = more signal;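 further: score merges 667 nm emission intensity and signal-to-noise per printed compound spot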
[11] = small-molecule microarray binders of probe aXIP, primary screen, biochemical, NeuroSMM set, 635/667 nm fluorescence (AID 1119); conditions: higher = more signal, called active from +8 up or from −8 down;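 further: probe is the protein aXip251-270 applied at 1 µg/mL to compound-printed slides; binding of probe to printed compounds measured as 667 nm fluorescence plus signal to noise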
[12] = small-molecule binders of probe aNOTCH3, primary screen, biochemical, small-molecule microarray, 635/667 nm fluorescence (AID 1120); conditions: higher = more signal;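 further: probe is a biotin-tagged antibody raised against NOTCH3 rather than NOTCH3 protein; score merges spot fluorescence near 667 nm with spot signal to noise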
[13] = small-molecule binders of probe aNOTCH2, primary screen, biochemical, small-molecule microarray, 635/667 nm fluorescence (AID 1121); conditions: higher = more signal;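 further: score merges feature fluorescence read at 667 nm with its signal to noise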
[14] = biological target: Carbonic anhydrase 2 (Homo sapiens) (UniProt P00918); test: CAII small-molecule binders, profiling panel, biochemical, small-molecule microarray, Alexa647-labelled CAII (AID 1122); conditions: CAII-A647 binding fluorescence, higher = more signal
[15] = COS7 lysate on small-molecule microarray, probe aHis, 635 nm (AID 1123); conditions: COS7 cell lysate, fluorescence, higher = more signal;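 further: z-score combines 667nm fluorescence intensity with signal-to-noise per printed compound spot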
[16] = compound binding in COS7 lysate, probe aLAP1, primary screen, cell lysate, small-molecule microarray (AID 1124); conditions: probe aLAP1, fluorescence, higher = more signal;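 further: lysate comes from COS7 cells expressing LAP1 and is applied at 0.3 µg/mL; score merges spot fluorescence near 667 nm with signal-to-noise over triplicate slides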
Sam68 (KHDRBS1) = test: Sam68 small-molecule binders, primary screen, biochemical, small-molecule microarray, 635 nm fluorescence (AID 1125); conditions: small-molecule microarray binding, higher = more signal;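 further: score merges 667 nm channel intensity with signal to noise over triplicate slides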
[17] = test system: Chordin-like protein 2 (CHRDL2); test: CHRDL2 small-molecule binders, primary screen, biochemical, small-molecule microarray, 635 nm fluorescence (AID 1126); conditions: small-molecule microarray binding, fluorescence 635 nm; higher = more signal;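 further: printed compound slides probed with Chrdl2 protein at 4 µg/mL for 1 h at 4 C; score merges 667 nm emission intensity with signal to noise over three replicate slides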
[18] = biological target: Concanavalin-A (Canavalia ensiformis) (UniProt P02866); test: ConA small-molecule binders, primary screen, artefact control for SMM control protein annotation, biochemical, small-molecule microarray, Alexa647 label, 635 nm (AID 1127); conditions: ConA-A647 binding fluorescence, higher = more signal;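 further: z combines 667 nm emission intensity with signal-to-noise across three replicate slides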
Concanavalin-A (Canavalia ensiformis), sequence (P02866 whole entry, looked up): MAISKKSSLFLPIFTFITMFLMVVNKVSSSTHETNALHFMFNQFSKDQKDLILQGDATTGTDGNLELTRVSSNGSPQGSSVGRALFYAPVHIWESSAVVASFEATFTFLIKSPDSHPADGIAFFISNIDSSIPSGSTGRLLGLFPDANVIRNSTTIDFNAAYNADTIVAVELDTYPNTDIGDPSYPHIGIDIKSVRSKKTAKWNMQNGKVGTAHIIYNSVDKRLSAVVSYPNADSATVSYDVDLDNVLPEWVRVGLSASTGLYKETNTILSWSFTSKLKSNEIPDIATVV

Alpha-bungarotoxin (Bungarus multicinctus), sequence (P60615 whole entry, looked up): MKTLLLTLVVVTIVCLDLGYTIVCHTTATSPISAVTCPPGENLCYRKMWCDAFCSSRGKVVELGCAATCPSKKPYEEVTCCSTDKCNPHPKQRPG
Torsin-1A-interacting protein 1 (Homo sapiens), sequence (Q5JTV8 whole entry, looked up): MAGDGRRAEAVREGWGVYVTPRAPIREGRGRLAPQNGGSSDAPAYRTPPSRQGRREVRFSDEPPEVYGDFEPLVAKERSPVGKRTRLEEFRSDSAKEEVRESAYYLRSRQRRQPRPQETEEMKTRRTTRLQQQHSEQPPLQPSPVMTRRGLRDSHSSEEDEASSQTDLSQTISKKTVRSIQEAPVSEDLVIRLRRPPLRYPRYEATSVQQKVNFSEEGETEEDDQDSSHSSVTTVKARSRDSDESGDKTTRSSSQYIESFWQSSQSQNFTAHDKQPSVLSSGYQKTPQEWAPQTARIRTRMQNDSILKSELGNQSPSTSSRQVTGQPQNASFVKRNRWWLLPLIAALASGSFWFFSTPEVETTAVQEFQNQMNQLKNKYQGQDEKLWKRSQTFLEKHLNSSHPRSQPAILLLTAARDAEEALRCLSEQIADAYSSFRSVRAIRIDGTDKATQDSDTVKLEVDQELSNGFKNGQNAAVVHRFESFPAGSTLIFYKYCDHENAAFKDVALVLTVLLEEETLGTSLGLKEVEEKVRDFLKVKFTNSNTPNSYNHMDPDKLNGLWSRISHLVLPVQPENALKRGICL
Left-right determination factor 2 (Homo sapiens), sequence (O00292 whole entry, looked up): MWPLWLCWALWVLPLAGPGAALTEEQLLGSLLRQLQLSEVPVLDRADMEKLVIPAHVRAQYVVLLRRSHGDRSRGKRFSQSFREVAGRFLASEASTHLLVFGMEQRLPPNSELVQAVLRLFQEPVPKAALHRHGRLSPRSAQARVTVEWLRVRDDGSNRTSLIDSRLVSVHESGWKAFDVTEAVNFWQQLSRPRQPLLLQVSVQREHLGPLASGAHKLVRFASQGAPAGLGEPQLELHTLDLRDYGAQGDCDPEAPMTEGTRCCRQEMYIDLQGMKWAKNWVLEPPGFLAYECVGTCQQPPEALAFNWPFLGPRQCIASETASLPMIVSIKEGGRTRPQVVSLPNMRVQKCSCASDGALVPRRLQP
Albumin (Bos taurus), sequence (P02769 whole entry, looked up): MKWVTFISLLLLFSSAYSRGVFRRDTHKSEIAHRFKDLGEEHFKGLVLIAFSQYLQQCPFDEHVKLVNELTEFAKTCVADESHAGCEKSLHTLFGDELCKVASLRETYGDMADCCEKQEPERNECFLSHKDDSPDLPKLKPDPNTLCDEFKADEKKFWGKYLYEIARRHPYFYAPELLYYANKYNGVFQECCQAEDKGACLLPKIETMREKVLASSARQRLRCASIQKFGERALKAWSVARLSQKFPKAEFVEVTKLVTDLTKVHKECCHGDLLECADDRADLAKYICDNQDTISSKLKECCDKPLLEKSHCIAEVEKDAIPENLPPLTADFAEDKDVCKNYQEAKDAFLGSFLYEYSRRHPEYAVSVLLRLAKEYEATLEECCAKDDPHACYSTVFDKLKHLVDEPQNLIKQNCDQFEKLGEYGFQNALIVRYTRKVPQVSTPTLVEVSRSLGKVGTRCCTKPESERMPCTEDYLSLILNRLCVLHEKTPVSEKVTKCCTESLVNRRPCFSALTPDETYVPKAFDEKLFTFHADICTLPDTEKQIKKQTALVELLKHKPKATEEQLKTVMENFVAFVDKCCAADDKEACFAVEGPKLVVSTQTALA

Row | Structure (SMILES) | composite z-score [1] | z-score [2] | composite z-score [3] | composite z-score [4] | composite z-score [5] | composite z-score [6] | composite z-score [7] | composite z-score [8] | composite z-score [9] | composite z-score [10] | composite z-score (Albumin (Bos taurus)) | composite Z-score [11] | composite z-score [12] | composite z-score [13] | composite z-score [14] | composite z-score [15] | composite z-score [16] | composite z-score (Sam68 (KHDRBS1)) | composite z-score [17] | composite z-score [18]
1 | C=C(CCCC)/C(=C/C[C@@H](OC(=O)c1ccncc1)c1ccc(CO)o1)c1cc(C(=O)OC)ccc1OC | 0.277 | -1.73 | 1.02 | 1.19 | -0.759 | -0.0445 | -0.0011 | -0.216 | 0.774 | 1.59 | 0.662 | 0.421 (inactive) | 0.0897 | -0.0349 | 0.709 | 1.46 | 0.924 | 1.3 | 0.422 | 1.15
2 | C=C(C)[C@@H]1CC=C(C(O)C2C=CC3C(=O)N(Cc4ccccc4)C(=O)C3N2n2cnnc2)CC1 (stereo not given in full) | 0.146 | -2.2 | -0.485 | 0.133 | 0.3 | 0.0077 | -0.156 | 0.499 | 0.401 | 0.291 | 0.936 | -0.619 (inactive) | 0.0297 | -0.0907 | 0.751 | 0.341 | -0.24 | -0.0341 | -0.918 | 0.317
3 | C=CCOC(=O)[C@@H]1[C@H]2C(=O)O[C@H](c3ccccc3)[C@H](c3ccccc3)N2[C@H](c2ccc(OCCOC(=O)[C@H]3C[C@H]4C(=O)N[C@@H](CC(C)C)C(=O)N4[C@H]3c3cccc(OCCO)c3)cc2)[C@@]12C(=O)Nc1ccc(I)cc12 | 1.44 | -1.34 | 0.697 | 0.896 | 0.163 | -0.0721 | 0.337 | 0.0852 | 0.921 | 2.52 | -0.413 | -0.367 (inactive) | 0.19 | -0.0424 | 0.35 | 1.48 | 0.334 | 1.29 | 1.04 | 1.14
4 | O=C1OCC=C[C@H]2OC34C=CCN(c5ccc(Cl)cc5)C(=O)[C@H]3N(CCCO)C(=O)[C@@H]4[C@@H]12 (stereo not given in full) | -0.0068 | -0.483 | -0.59 | -0.268 | 0.954 | -0.15 | -0.0769 | -0.345 | -0.0862 | -0.43 | -1.3 | -0.265 (inactive) | -0.254 | -0.164 | 0.96 | 0.446 | -0.0727 | -0.819 | -1.6 | -0.927
5 | COC(=O)[C@@]1(Cc2ccc(OC)cc2)[C@H]2c3cc(C(=O)N4CCCC4)n(CCc4ccccn4)c3C[C@H]2CN1C(=O)c1ccccc1 | -0.091 | -0.216 | -0.694 | 1.34 | 0.61 | 0.164 | 1.23 | 1.22 | 0.432 | 0.329 | 0.348 | 0.868 (inactive) | 0.268 | 0.0746 | 0.862 | 3.52 | 0.425 | -0.724 | -0.236 | 0.949
6 | O=C1OCCC=C[C@H]2OC34C=CCN(c5ccc6ccccc6c5)C(=O)[C@H]3N(CCCCCCO)C(=O)[C@@H]4C12 (stereo not given in full) | 0.404 | 0.0919 | -0.431 | -0.611 | -0.321 | -0.176 | -0.0337 | -0.201 | 0.164 | -1.37 | -0.768 | 0.938 (inactive) | -0.161 | -0.14 | 0.82 | 0.386 | -0.674 | 0.264 | -0.853 | -1.01
7 | CC(=O)NCCCC[C@@H]1NC(=O)[C@@H]2C[C@H](C(=O)NCCCCCC[N+](C)(C)C)[C@H](c3cccc(OCCO)c3)N2C1=O | 1.39 | 0.625 | 0.996 | -0.145 | -0.711 | 0.158 | 0.0181 | -0.0585 | 1.05 | 1.75 | -0.384 | 0.13 (inactive) | 0.163 | -0.0896 | 0.675 | 1.53 | 0.348 | 1.22 | 1.13 | 1.09
8 | COc1ccc(CCNC(=O)[C@@]2(C)c3ccccc3C(=O)N(Cc3ccccc3)[C@H]2c2ccc(CO)cc2)cc1 | 1.16 | -2.06 | 0.449 | 0.617 | -0.703 | 0.0618 | 0.0141 | 0.304 | 1.56 | 1.78 | 0.365 | 0.247 (inactive) | 0.178 | -0.116 | 0.446 | 1.51 | 0.941 | 1.16 | 0.594 | 1.14
9 | O=C1C2C=CC(C(O)CCc3ccccc3)N(Nc3ccccc3)C2C(=O)N1c1ccccc1 (stereo not given) | 0.0852 | 0.123 | -0.231 | 2.65 | 1.4 | 0.0797 | 0.382 | 1.11 | 2.2 | 3.09 | 0.861 | -0.107 (inactive) | 0.185 | 0.0278 | 0.65 | 2.82 | 0.899 | 1.3 | -0.788 | 1.2
10 | C=C(CCCC)C(=O)CC[C@H](OC(C)=O)c1ccc(CO)o1 | 0.478 | -0.72 | -0.0361 | -0.933 | -1.06 | -0.0182 | 0.13 | -0.196 | 1.43 | -0.28 | -0.471 | 0.304 (inactive) | 0.0701 | -0.117 | 0.637 | 0.136 | 0.164 | 0.865 | -0.149 | -0.0156
11 | C=CCNC(=O)[C@H]1[C@@H]2C(=O)O[C@@H](c3ccccc3)[C@@H](c3ccccc3)N2[C@@H](c2ccc(O)cc2)[C@]12C(=O)Nc1ccc(C#Cc3ccc(OC)cc3)cc12 | 0.758 | -2.06 | 0.884 | 0.664 | -0.367 | -0.219 | 0.278 | 0.409 | 1.31 | 0.196 | -0.208 | -0.155 (inactive) | -0.0903 | 0.0086 | 0.38 | 1.68 | 0.616 | 1.3 | 0.704 | 0.552
